Inconclusive results are not listed. The source made the active and inactive calls. Unless noted, the call rests on the fitted dose curve.
Columns and labels:
[1] = qHTS for Inhibitors of the Functional Ribonucleoprotein Complex (vRNP) of Lassa (LASV) Arenavirus: LASV Primary Screen - GLuc reporter signal (AID 1347082; calls by dose curve; tested in HEK293 reporter line; further: nearly all actives have a fitted effect of over 60% in size; on activity change, negative = inhibition: series mostly up to about 57 µM)
[2] = qHTS for Inhibitors of the Functional Ribonucleoprotein Complex (vRNP) of Lassa (LASV) Arenavirus: Viability assay - alamar blue signal for LASV Primary Screen (AID 1347083; calls by dose curve; tested in HEK293 reporter line; further: nearly all actives have a fitted effect of over 80% in size; on activity change, negative = reduced viability: series mostly up to about 57 µM)
[3] = qHTS for Inhibitors of the Functional Ribonucleoprotein Complex (vRNP) of Lymphocytic Choriomeningitis Arenaviruses (LCMV): Viability assay - alamar blue signal for LCMV Primary Screen (AID 1347085; calls by dose curve; tested in HEK293 reporter line; further: nearly all actives have a fitted effect of over 80% in size; on activity change, negative = lower viability: series mostly up to about 57 µM)
[4] = target: Nucleoprotein (Lymphocytic choriomeningitis virus (strain Armstrong)) (UniProt P09992); assay: qHTS for Inhibitors of the Functional Ribonucleoprotein Complex (vRNP) of Lymphocytic Choriomeningitis Arenaviruses (LCMV): LCMV Primary Screen - GLuc reporter signal (AID 1347086); further: nearly all actives have a fitted effect of over 70% in size; on activity change, negative = inhibition: series mostly up to about 57 µM
Sequence of Nucleoprotein (Lymphocytic choriomeningitis virus (strain Armstrong)) (P09992 whole entry, looked up): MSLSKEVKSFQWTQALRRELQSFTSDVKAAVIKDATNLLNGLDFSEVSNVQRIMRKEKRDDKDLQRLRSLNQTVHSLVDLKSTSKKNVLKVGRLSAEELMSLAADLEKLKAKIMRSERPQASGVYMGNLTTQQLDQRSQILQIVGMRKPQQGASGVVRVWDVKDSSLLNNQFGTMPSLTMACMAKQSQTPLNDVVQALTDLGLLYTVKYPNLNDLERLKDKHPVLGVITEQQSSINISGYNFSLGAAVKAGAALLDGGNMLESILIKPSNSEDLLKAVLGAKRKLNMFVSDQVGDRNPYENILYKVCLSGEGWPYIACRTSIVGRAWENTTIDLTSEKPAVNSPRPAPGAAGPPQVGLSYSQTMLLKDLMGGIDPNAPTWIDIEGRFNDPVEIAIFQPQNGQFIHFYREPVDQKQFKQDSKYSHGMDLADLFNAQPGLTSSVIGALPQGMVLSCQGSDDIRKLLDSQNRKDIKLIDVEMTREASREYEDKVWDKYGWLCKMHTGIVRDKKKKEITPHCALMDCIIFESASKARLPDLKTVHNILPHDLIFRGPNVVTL
On the % scale 0 is the no-effect control and ±100 the full control effect; potency means the concentration at half of the fitted maximal effect.

CC[C@H]1OC(=O)[C@H](C)[C@@H](O[C@H]2C[C@@](C)(OC)[C@@H](O)[C@H](C)O2)[C@H](C)[C@@H](O[C@@H]2O[C@@H](C)C[C@H](N(C)C)[C@@H]2O)[C@](C)(O)C[C@@H](C)C(=O)[C@H](C)[C@@H](O)[C@]1(C)O
inactive: Potency [1] | Potency [2] | Potency [3] | Potency [4]

C/C=C(/C)C(=O)O[C@@H]1c2cc3c(c4c2[C@@]2(CO4)C(=O)C(OC)=C(OC)C=C2C[C@@H](C)[C@H]1C)OCO3
inactive: Potency [1] | Potency [2] | Potency [3] | Potency [4]

CC(C)C/C=C(\C=O)c1ccccc1
inactive: Potency [1] | Potency [2] | Potency [3] | Potency [4]

C[C@@H]1C(=O)CC2C(C)(C)CCC[C@]2(C)[C@@]1(O)CCc1ccoc1 (stereo not given in full)
inactive: Potency [1] | Potency [2] | Potency [3] | Potency [4]

Cc1cc(O)c2c(c1)C(O)(C1OC(CO)C(O)C(O)C1O)c1cccc(O)c1C2=O (stereo not given)
inactive: Potency [1] | Potency [2] | Potency [3] | Potency [4]

CC(=O)NC(Cc1cnc[nH]1)C(=O)O (stereo not given)
inactive: Potency [1] | Potency [2] | Potency [3] | Potency [4]

COc1c2c(nc3occc13)C(CCC(C)(C)O)(OC)C(O)CC2 (stereo not given)
inactive: Potency [1] | Potency [2] | Potency [3] | Potency [4]

O=C(c1ccccc1)N1CCCCC1
inactive: Potency [1] | Potency [2] | Potency [3] | Potency [4]

COc1cc(C(=O)O)cc(OC)c1OC
inactive: Potency [1] | Potency [2] | Potency [3] | Potency [4]

COc1ccc2[nH]c3c(c2c1)CCn1c-3nc2ccccc2c1=O
inactive: Potency [1] | Potency [2] | Potency [3] | Potency [4]

NCc1ccccc1
inactive: Potency [1] | Potency [2] | Potency [3] | Potency [4]

COc1cc(C(=O)OC2C[C@H]3CC[C@@H](C2)N3)ccc1O (stereo not given in full)
inactive: Potency [1] | Potency [2] | Potency [3] | Potency [4]

Nc1nc2c(ncn2[C@@H]2O[C@H](CO)[C@@H](O)[C@@H]2O)c(=O)[nH]1
inactive: Potency [1] | Potency [2] | Potency [3] | Potency [4]

CC(=O)OC[C@H]1O[C@@H](O[C@H]2C[C@]3(C)C(C[C@@H](O)C4C([C@]5(C)CC[C@@H](C(C)(C)O)O5)CC[C@]43C)[C@@]3(C)CC[C@H](O)C(C)(C)C23)[C@H](O[C@@H]2O[C@@H](C)[C@H](O)[C@@H](O)[C@H]2O)[C@@H](O)[C@@H]1O (stereo not given in full)
inactive: Potency [1] | Potency [2] | Potency [3] | Potency [4]

CCCCC[C@H](O)/C=C/C=C/C/C=C\CCCC(=O)O
inactive: activity change, negative = inhibition [1] -30.5% [at 0.757 µM] | activity change, negative = reduced viability [2] -19.5% [at 0.757 µM] | activity change, negative = lower viability [3] 9.71% [at 0.757 µM] | activity change, negative = inhibition [4] 8.09% [at 0.757 µM]

CC/C=C\CC/C=C/CO
inactive: Potency [1] | Potency [2] | Potency [3] | Potency [4]

Cc1c(O)c2c(c(C(=O)/C=C/c3ccccc3)c1O)OC(C)(C)C=C2
inactive: Potency [1] | Potency [2] | Potency [3] | Potency [4]

C/C=C1/CN2CC[C@]34C(=C(C=O)[C@@H]1C[C@H]23)Nc1c(O)cccc14
inactive: Potency [1] | Potency [2] | Potency [3] | Potency [4]

COc1ccccc1NC(C)=O
inactive: Potency [1] | Potency [2] | Potency [3] | Potency [4]

C=C(C)C(COc1c2occc2cc2ccc(=O)oc12)OC(C)(C)C(O)COc1c2occc2cc2ccc(=O)oc12 (stereo not given)
inactive: Potency [1] | Potency [2] | Potency [3] | Potency [4]

COc1ccc(CO)cc1
inactive: Potency [1] | Potency [2] | Potency [3] | Potency [4]

CC1(C)CCC[C@@]2(C)CC=C(C(=O)O)[C@@H]3C[C@]312
inactive: Potency [1] | Potency [2] | Potency [3] | Potency [4]

C=C1C(=O)OC2C=C(C)CCC=C(C)CCC12 (stereo not given)
inactive: Potency [1] | Potency [2] | Potency [3] | Potency [4]

C[C@]12CCC3C(CC[C@H]4C[C@H](O)CC[C@]34C)C1C[C@H](O)[C@@H]2O (stereo not given in full)
inactive: Potency [1] | Potency [2] | Potency [3] | Potency [4]

COC(=O)C1C(O)CC2CCC1N2C (stereo not given)
inactive: Potency [1] | Potency [2] | Potency [3] | Potency [4]

C=C(CC[C@]12OC(C(=O)O)C(O)(C(=O)O)C(C(=O)O)(O1)C(OC(=O)/C=C/[C@@H](C)C[C@@H](C)CC)C2O)[C@@H](OC(C)=O)[C@H](C)Cc1ccccc1 (stereo not given in full)
inactive: Potency [1] | Potency [2] | Potency [3] | Potency [4]

CC(C)=CCC/C(C)=C/COC=O
inactive: Potency [1] | Potency [2] | Potency [3] | Potency [4]

COC(=O)c1ccc(=O)c2nc3/c(=C/O)c(O)cc(=O)c3[nH]c12
inactive: Potency [1] | Potency [2] | Potency [3] | Potency [4]

C[C@H]1OC(=O)CC[C@@H]2[C@]1(C)CCC1[C@@]2(C)CC[C@@]2(C)C3CC(C)(C)CC[C@]3(CO)CC[C@]12C (stereo not given in full)
inactive: Potency [1] | Potency [2] | Potency [3] | Potency [4]

CSCCCN=C=S
inactive: Potency [1] | Potency [2] | Potency [3] | Potency [4]

C[C@@H]1C(=O)O[C@H]2[C@H]1CC[C@@]1(C)C(=O)C=C[C@@](C)(O)[C@H]21
inactive: Potency [1] | Potency [2] | Potency [3] | Potency [4]

CC1=CC2OC3CC4OC(=O)C=CC=CC(=O)OCCC(C)C(O)C(=O)OCC2(CC1O)C4(C)C31CO1 (stereo not given)
inactive: Potency [1] | Potency [2] | Potency [3] | Potency [4]

CC1=CC(=O)O[C@@H]1[C@@]1(C)C[C@H]2OC(=O)C[C@H]3[C@@H](C)C(=O)C(O)=C1[C@@]23CO
inactive: Potency [1] | Potency [2] | Potency [3] | Potency [4]

CC(C)=CCc1c(O)cc2c(c1O)C(=O)CC(c1ccccc1)O2 (stereo not given)
inactive: Potency [1] | Potency [2] | Potency [3] | Potency [4]

COC(=O)C1=CO[C@@H](OC2OC(CO)C(O)C(O)C2O)[C@@H]2C(CO)=CC[C@H]12 (stereo not given in full)
inactive: Potency [1] | Potency [2] | Potency [3] | Potency [4]

COc1n[nH]c2nncnc12
inactive: Potency [1] | Potency [2] | Potency [3] | Potency [4]

COc1c(C(O)CC(C)C)ccc2c1C(=O)OCc1cc(C)cc(O)c1O2 (stereo not given)
inactive: Potency [1] | Potency [2] | Potency [3] | Potency [4]

CCCCCCCCC=O
inactive: Potency [1] | Potency [2] | Potency [3] | Potency [4]

O=C1Nc2ccccc2C(=O)N2CCC[C@@H]12
inactive: Potency [1] | Potency [2] | Potency [3] | Potency [4]

COc1cc2c(cc1OC)OC(C)(C)C=C2
inactive: Potency [1] | Potency [2] | Potency [3] | Potency [4]

C=C1C[C@H](O)[C@@H]2[C@H](OC(=O)[C@H]2C)[C@H]2[C@H](C)[C@@H](O)C[C@@H]12
inactive: Potency [1] | Potency [2] | Potency [3] | Potency [4]

Cc1coc2c1C(=O)C(=O)c1c-2ccc2c(C)cccc12
inactive: Potency [1] | Potency [2] | Potency [3] | Potency [4]

C/C1=C\[C@@H](O)C(C(C)C)C(OC(=O)c2ccc(O)cc2)C/C(C)=C/CC1 (stereo not given in full)
inactive: Potency [1] | Potency [2] | Potency [3] | Potency [4]

CCCCCCCCCO
inactive: Potency [1] | Potency [2] | Potency [3] | Potency [4]

COc1cc2c(c(OC)c1OC)-c1c(cc3c(c1O)OCO3)C[C@@H](C)[C@@H](C)C2
inactive: Potency [1] | Potency [2] | Potency [3] | Potency [4]

CC1=C[C@H]2OC(=O)[C@@H](C)[C@H]2C[C@@H]2[C@H]1C[C@@H](O)[C@@]2(C)O
inactive: Potency [1] | Potency [2] | Potency [3] | Potency [4]

CC(=O)O[C@H]1C[C@@]2(O)[C@@H](OC(=O)c3ccccc3)C3[C@@](C)([C@@H](O)C[C@H]4OC[C@@]34OC(C)=O)[C@@H](O)[C@H](OC(C)=O)C(=C1C)C2(C)C (stereo not given in full)
inactive: Potency [1] | Potency [2] | Potency [3] | Potency [4]

C=C1[C@@H]2C[C@]3(C(CC2=O)[C@]24C5C[C@H]3[C@H]2N(CC)C[C@]5(C)CC[C@@H]4O)[C@@H]1O (stereo not given in full)
inactive: Potency [1] | Potency [2] | Potency [3] | Potency [4]

C#CCCCCCCCCCCCc1ccco1
inactive: Potency [1] | Potency [2] | Potency [3] | Potency [4]

O=C1N[C@@H](Cc2c[nH]c3ccccc23)C(=O)N[C@H]1Cc1ccccc1
inactive: Potency [1] | Potency [2] | Potency [3] | Potency [4]

C#CCCC[C@@H]1OC(=O)CNC(=O)C([C@@H](C)CC)NC(=O)[C@@H]2CCCN2C(=O)C([C@@H](C)CC)OC(=O)[C@H](Cc2ccccc2)N(C)C(=O)[C@H](C(C)C)NC(=O)C1(C)C (stereo not given in full)
inactive: Potency [1] | Potency [2] | Potency [3] | Potency [4]

CCN1C[C@@]2(COC)CCC(OC)[C@]34C5C[C@]6(O)[C@@H](OC)C[C@](OC(C)=O)(C([C@H](OC)C23)[C@H]14)C5[C@H]6OC(=O)c1ccc(OC)cc1 (stereo not given in full)
inactive: Potency [1] | Potency [2] | Potency [3] | Potency [4]

CCOc1c2ccoc2nc2c(OC)c(OC)ccc12
inactive: Potency [1] | Potency [2] | Potency [3] | Potency [4]

COc1ccc(C(=O)OC2CC3CC[C@H](C2)N3C(C)=O)cc1OC (stereo not given in full)
inactive: Potency [1] | Potency [2] | Potency [3] | Potency [4]

CCOC(=O)CC(C)C
inactive: Potency [1] | Potency [2] | Potency [3] | Potency [4]

CC12CCC(=O)C=C1CCC1C2C(O)CC2(C)C(O)CCC12 (stereo not given)
inactive: Potency [1] | Potency [2] | Potency [3] | Potency [4]

CC(=O)[C@@]1(O)CCC2C3CC[C@H]4C[C@@H](O)CC[C@]4(C)C3CC[C@@]21C (stereo not given in full)
inactive: Potency [1] | Potency [2] | Potency [3] | Potency [4]

CC(=O)O[C@@H]1CC2C(C)(C)C(=O)C=C[C@]2(C)C2CC[C@]3(C)C(=CC[C@H]3C3CO[C@@H](C(C)(C)O)[C@H](O)C3)[C@@]21C (stereo not given in full)
inactive: Potency [1] | Potency [2] | Potency [3] | Potency [4]

CC1=C(O)C(=O)CO1
inactive: Potency [1] | Potency [2] | Potency [3] | Potency [4]

CC(=NNC(=S)N1CCC1)c1ccccn1
active: Potency [1] 27.3 nM | Potency [2] 43.2 nM | Potency [3] 38.5 nM | Potency [4] 24.3 nM

Source: PubChem BioAssay (NCATS)
